Hit rate of the full screen: of about 5,500 compounds, about 2,000 (36%) were called active. Inconclusive results (about 18%) are left out. Cut-off read from the data, not from the text of the source: active = normalized growth mostly below about 0.91 (no sharp cut-off); inconclusive = no clear call, values can overlap the other calls; inactive = mostly above about 0.92. The list shows a part of the results.
Experiment: chemical genetic growth profiling, strain panel (AID 1159580);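 note: tested at 20 µM; growth read once vehicle control cultures reached saturation at 30 °C; 1 = growth at the plate median or of vehicle wells; lower values mean less growth of the strain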
Settings: growth OD

Measured: normalized growth

COC(=O)[C@H]1[C@H]2C[C@@H]3c4[nH]c5cc(OC)ccc5c4CCN3C[C@H]2C[C@@H](OC(=O)c2cc(OC)c(OC)c(OC)c2)[C@@H]1OC
inactive: S. cerevisiae deletion strains, locus YKL009W, strain mrt4, active compounds read low 1.02 | S. cerevisiae deletion strains, locus YKL068W, active compounds read low 1.01 | S. cerevisiae deletion strains, locus YKL085W, strain MDH1 (second series), active compounds read low 1.01 | S. cerevisiae deletion strains, locus YKL085W, strain MDH1, active compounds read low 1.01 | S. cerevisiae deletion strains, locus YKL160W, strain elf1, active compounds read low 0.961 | S. cerevisiae deletion strains, locus YKL190W, strain CNB1, active compounds read low 0.967 | S. cerevisiae deletion strains, locus YKR001C, strain vps1, active compounds read low 1.03 | S. cerevisiae deletion strains, locus YKR026C, strain gcn3, active compounds read low 0.99 | S. cerevisiae deletion strains, locus YKR091W, strain srl3, active compounds read low 0.982 | S. cerevisiae deletion strains, locus YLL001W, strain dnm1, active compounds read low 1.02 | S. cerevisiae deletion strains, locus YLL026W, active compounds read low 0.975 | S. cerevisiae deletion strains, locus YLL041C, strain sdh2, active compounds read low 0.983 | S. cerevisiae deletion strains, locus YLR027C, strain aat2, active compounds read low 0.986 | S. cerevisiae deletion strains, locus YLR039C, strain RIC1, active compounds read low 1.05 | S. cerevisiae deletion strains, locus YLR058C, strain SHM2, active compounds read low 0.999 | S. cerevisiae deletion strains, locus YLR102C, strain apc9, active compounds read low 1 | S. cerevisiae deletion strains, locus YLR113W, strain HOG1, active compounds read low 0.971 | S. cerevisiae deletion strains, locus YLR221C, strain rsa3, active compounds read low 1.02 | S. cerevisiae deletion strains, locus YLR258W, strain gsy2, active compounds read low 0.965 | S. cerevisiae deletion strains, locus YLR262C, strain YPT6 (second series), active compounds read low 1 | S. cerevisiae deletion strains, locus YLR262C, strain YPT6, active compounds read low 1.05 | S. cerevisiae deletion strains, locus YLR268W, strain sec22, active compounds read low 1.04 | S. cerevisiae deletion strains, locus YLR320W, strain mms22, active compounds read low 0.978 | S. cerevisiae deletion strains, locus YLR330W, strain CHS5, active compounds read low 1 | S. cerevisiae deletion strains, locus YLR342W, strain FKS1 (second series), active compounds read low 0.951 | S. cerevisiae deletion strains, locus YLR342W, strain FKS1, active compounds read low 0.959 | S. cerevisiae deletion strains, locus YLR357W, strain rsc2, active compounds read low 0.977 | S. cerevisiae deletion strains, locus YLR370C, strain arc18, active compounds read low 0.976 | S. cerevisiae deletion strains, locus YLR371W, strain rom2, active compounds read low 1.01 | S. cerevisiae deletion strains, locus YLR384C, strain iki3, active compounds read low 0.989 | S. cerevisiae deletion strains, locus YLR418C, strain cdc73, active compounds read low 0.977 | S. cerevisiae deletion strains, locus YML016C, strain PPZ1, active compounds read low 1 | S. cerevisiae deletion strains, locus YML032C, strain rad52, active compounds read low 1.02 | S. cerevisiae deletion strains, locus YML120C, strain ndi1, active compounds read low 1 | S. cerevisiae deletion strains, locus YML124C, strain tub3, active compounds read low 1.02 | S. cerevisiae deletion strains, locus YMR058W, strain fet3, active compounds read low 0.986 | S. cerevisiae deletion strains, locus YMR078C, strain ctf18, active compounds read low 1.01 | S. cerevisiae deletion strains, locus YMR125W, strain sto1, active compounds read low 0.986 | S. cerevisiae deletion strains, locus YMR129W, active compounds read low 0.981 | S. cerevisiae deletion strains, locus YMR205C, strain PFK2, active compounds read low 0.982 | S. cerevisiae deletion strains, locus YMR223W, strain ubp8, active compounds read low 0.995 | S. cerevisiae deletion strains, locus YMR231W, strain pep5, active compounds read low 1 | S. cerevisiae deletion strains, locus YMR263W, strain SAP30, active compounds read low 0.979 | S. cerevisiae deletion strains, locus YMR307W, strain GAS1, active compounds read low 0.912 | S. cerevisiae deletion strains, locus YNL067W, strain RPL9B, active compounds read low 0.994 | S. cerevisiae deletion strains, locus YNL071W, strain lat1, active compounds read low 0.971 | S. cerevisiae deletion strains, locus YNL128W, strain TEP1, active compounds read low 1 | S. cerevisiae deletion strains, locus YNL153C, strain GIM3, active compounds read low 1 | S. cerevisiae deletion strains, locus YNL183C, strain NPR1, active compounds read low 0.949 | S. cerevisiae deletion strains, locus YNL209W, strain ssb2, active compounds read low 0.984 | S. cerevisiae deletion strains, locus YNL233W, strain BNI4, active compounds read low 0.997 | S. cerevisiae deletion strains, locus YNL248C, strain rpa49, active compounds read low 0.955 | S. cerevisiae deletion strains, locus YNL250W, strain rad50, active compounds read low 1.01 | S. cerevisiae deletion strains, locus YNL271C, strain bni1, active compounds read low 1.02 | S. cerevisiae deletion strains, locus YNL298W, strain CLA4, active compounds read low 1.02 | S. cerevisiae deletion strains, locus YNL307C, strain MCK1, active compounds read low 1.01 | S. cerevisiae deletion strains, locus YNL322C, strain KRE1 (second series), active compounds read low 0.976 | S. cerevisiae deletion strains, locus YNL322C, strain KRE1, active compounds read low 0.995 | S. cerevisiae deletion strains, locus YNR049C, strain mso1, active compounds read low 0.972 | S. cerevisiae deletion strains, locus YNR052C, strain pop2, active compounds read low 1 | S. cerevisiae deletion strains, locus YOL006C, strain TOP1, active compounds read low 0.989 | S. cerevisiae deletion strains, locus YOL012C, strain htz1 0.714 | S. cerevisiae deletion strains, locus YOL147C, strain pex11, active compounds read low 1.02 | S. cerevisiae deletion strains, locus YOR001W, strain rrp6, active compounds read low 1.03 | S. cerevisiae deletion strains, locus YOR061W, strain CKA2, active compounds read low 0.999 | S. cerevisiae deletion strains, locus YOR069W, strain VPS5, active compounds read low 1 | S. cerevisiae deletion strains, locus YOR070C, strain gyp1, active compounds read low 0.983 | S. cerevisiae deletion strains, locus YOR080W, strain dia2, active compounds read low 0.982 | S. cerevisiae deletion strains, locus YOR083W, strain WHI5, active compounds read low 0.948 | S. cerevisiae deletion strains, locus YOR106W, strain vam3, active compounds read low 0.947 | S. cerevisiae deletion strains, locus YOR136W, strain idh2, active compounds read low 1.02 | S. cerevisiae deletion strains, locus YOR144C, strain elg1, active compounds read low 1.01 | S. cerevisiae deletion strains, locus YOR184W, strain ser1, active compounds read low 1.04 | S. cerevisiae deletion strains, locus YOR231W, strain MKK1, active compounds read low 0.983 | S. cerevisiae deletion strains, locus YOR265W, strain rbl2, active compounds read low 0.988 | S. cerevisiae deletion strains, locus YOR270C, strain vph1, active compounds read low 0.969 | S. cerevisiae deletion strains, locus YOR290C, strain snf2, active compounds read low 0.948 | S. cerevisiae deletion strains, locus YOR316C, strain cot1, active compounds read low 1.01 | S. cerevisiae deletion strains, locus YPL051W, strain arl3, active compounds read low 0.979 | S. cerevisiae deletion strains, locus YPL055C, strain LGE1, active compounds read low 0.972 | S. cerevisiae deletion strains, locus YPL078C, strain atp4, active compounds read low 0.972 | S. cerevisiae deletion strains, locus YPL106C, strain sse1, active compounds read low 0.895 | S. cerevisiae deletion strains, locus YPL240C, strain hsp82, active compounds read low 0.992 | S. cerevisiae deletion strains, locus YPL241C, strain CIN2, active compounds read low 0.997 | S. cerevisiae deletion strains, locus YPL256C, strain CLN2, active compounds read low 0.983 | S. cerevisiae deletion strains, locus YPR119W, strain clb2, active compounds read low 1.01 | S. cerevisiae deletion strains, locus YPR141C, strain kar3, active compounds read low 1.02 | S. cerevisiae deletion strains, locus YPR163C, strain tif3, active compounds read low 1.02 | S. cerevisiae deletion strains, locus YPR167C, strain met16, active compounds read low 1.01 | S. cerevisiae deletion strains, strain wtn01, active compounds read low 1.01 | S. cerevisiae strains, strain wild type, active compounds read low 0.986

Reference: PubChem BioAssay AID1159580 (chemical genetic matrix, 2015)
